In the supplement of paper PMC10849652:
The full data set covers some 7,900 targets. This sample favours those with a hit. About 0.6% of all pairs of compound and target were hits.

Experiments:
Assay in all cases: log2 fold change, soluble protein after heating vs DMSO (PISA); higher = thermal stabilisation; K562 cells, 10 uM, 30 min; active = over 0.2 and 3.5 SD of the protein, either way, in both replicates (recomputed)
[1] = compound: CC1=C(C=C(C=C1)NC(=O)C2=CC(=CC=C2)C(C)(C)C#N)NC3=CC4=C(C=C3)N=CN(C4=O)C
Procedure, shortened: (§1)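 K562 cells (2×10^6 cells/mL) were treated with 10 μM compound for 30 min, and aliquots were heated for 3 min over 48°C-58°C. Pooled aliquots were extracted in PBS with 0.5% NP-40 at 4°C, and the supernatant after 21,000xg for 90 min was measured by TMTpro 16plex LC-MS/MS with channel sums equalised. Reported thermal stability, relative to control samples and from duplicates, is a log2 fold change.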

[2] = compound: CC1=C(C=C(C=C1)NC(=O)C2=CC(=CC=C2)N(C)C)NC(=O)C3=CC=C(C=C3)O
Procedure, shortened: as §1

[3] = compound: CC1=CC=C(C=C1)SC2=C3C=C(SC3=CN=C2)C(=O)N
Procedure, shortened: as §1

[4] = compound: CC1=NC(=CC=C1)C2=C(N=C(N2)C(C)(C)C)C3=CC4=NC=CN=C4C=C3
Procedure, shortened: as §1

Nexturastat A = compound: CCCCN(Cc1ccc(C(=O)NO)cc1)C(=O)Nc1ccccc1 [Nexturastat A]
Procedure, shortened: as §1

vemurafenib = compound: CCCS(=O)(=O)Nc1ccc(F)c(C(=O)c2c[nH]c3ncc(-c4ccc(Cl)cc4)cc23)c1F [vemurafenib]
Procedure, shortened: as §1

[5] = compound: CCCS(=O)(=O)Nc1ccc(F)c(C(=O)c2c[nH]c3ncc(Cl)cc23)c1F
Procedure, shortened: as §1

[6] = compound: CCCc1cc(C)[nH]c(=O)c1CNC(=O)c1cc(-c2ccnc(N3CCN(C)CC3)c2)cc2c1cnn2C(C)C
Procedure, shortened: as §1

givinostat = compound: CCN(CC)Cc1ccc2cc(COC(=O)Nc3ccc(C(=O)NO)cc3)ccc2c1 [givinostat]
Procedure, shortened: as §1

barasertib = compound: CCN(CCCOc1ccc2c(Nc3cc(CC(=O)Nc4cccc(F)c4)[nH]n3)ncnc2c1)CCOP(=O)(O)O [barasertib]
Procedure, shortened: as §1

[7] = compound: CC[C@@H]1C(=O)N(C)c2cnc(Nc3ccc(C(=O)NC4CCN(C)CC4)cc3OC)nc2N1C1CCCC1
Procedure, shortened: as §1

volasertib = compound: CC[C@@H]1C(=O)N(C)c2cnc(Nc3ccc(C(=O)N[C@H]4CC[C@H](N5CCN(CC6CC6)CC5)CC4)cc3OC)nc2N1C(C)C [volasertib]
Procedure, shortened: as §1

[8] = compound: CC[C@H](C)N1C=C(C2=C(C=C(C=C21)C3=CN=C(C=C3)N4CCNCC4)C(=O)NCC5=C(C=C(NC5=O)C)C)C
Procedure, shortened: as §1

epoxomicin = compound: CC[C@H](C)[C@@H](C(=O)N[C@@H]([C@@H](C)O)C(=O)N[C@@H](CC(C)C)C(=O)[C@]1(CO1)C)NC(=O)[C@H]([C@@H](C)CC)N(C)C(=O)C [epoxomicin]
Procedure, shortened: as §1

[9] = compound: CCn1c(C(=O)N(C2CC2)C2CC2)cc2c3c(ncn3C)c(Nc3cc(C)n(C)n3)nc21
Procedure, shortened: as §1

[10] = compound: CCn1cc(-c2ccnc3[nH]c(-c4cccc(CN(C)C)c4)cc23)c(-c2ccc(NC(=O)N(C)C)cc2)n1
Procedure, shortened: as §1

[11] = compound: CN(C)CC(=O)Nc1ccc2[nH]c(=O)c3ccccc3c2c1
Procedure, shortened: as §1

rosiglitazone = compound: CN(CCOC1=CC=C(C=C1)C[C@H]2C(=O)NC(=O)S2)C3=CC=CC=N3 (racemic) [rosiglitazone]
Procedure, shortened: as §1

[12] = compound: CN1C2=C(C3=C1C(=O)N(N=C3)CC4=CC(=CC=C4)N)SC(=C2)S(=O)C
Procedure, shortened: as §1

[13] = compound: CN1CCC(CNc2ccc3ncc(-c4cccc(OC(F)(F)F)c4)n3n2)CC1
Procedure, shortened: as §1

Measured: log2 fold change

VPS13B (UniProt Q7Z7G8)
inactive: [1] 0.02 | [2] -0.028 | [3] 0.06 | [4] 0.057 | Nexturastat A -0.011 | vemurafenib 0.008 | [5] -0.011 | [6] -0.008 | givinostat 0.002 | barasertib 0.002 | [7] -0.01 | volasertib -0.088 | [8] 0.004 | epoxomicin 0.019 | [9] -0.016 | [10] -0.008 | [11] -0.028 | rosiglitazone 0.011 | [12] -0.053 | [13] -0.109

WEE1 (UniProt P30291)
Chain of UniProt P30291 (P30291 whole entry, looked up): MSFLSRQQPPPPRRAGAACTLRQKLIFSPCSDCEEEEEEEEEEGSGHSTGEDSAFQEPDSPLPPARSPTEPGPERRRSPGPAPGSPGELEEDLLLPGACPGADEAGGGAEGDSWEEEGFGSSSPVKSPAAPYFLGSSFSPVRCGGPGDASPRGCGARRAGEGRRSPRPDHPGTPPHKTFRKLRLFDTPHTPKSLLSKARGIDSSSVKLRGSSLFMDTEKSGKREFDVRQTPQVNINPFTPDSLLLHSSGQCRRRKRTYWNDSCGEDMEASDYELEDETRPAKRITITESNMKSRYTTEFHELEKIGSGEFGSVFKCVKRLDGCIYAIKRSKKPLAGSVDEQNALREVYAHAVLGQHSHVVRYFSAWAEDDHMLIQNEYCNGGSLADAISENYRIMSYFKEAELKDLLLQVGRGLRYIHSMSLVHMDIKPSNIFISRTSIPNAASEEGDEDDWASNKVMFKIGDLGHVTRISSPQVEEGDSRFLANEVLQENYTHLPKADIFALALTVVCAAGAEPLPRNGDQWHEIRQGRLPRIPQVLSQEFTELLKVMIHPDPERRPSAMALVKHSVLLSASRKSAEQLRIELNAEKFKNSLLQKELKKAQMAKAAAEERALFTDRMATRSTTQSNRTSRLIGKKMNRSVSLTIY
inactive: [1] -0.037 | [2] 0.02 | [3] -0.304 | [4] -0.046 | Nexturastat A 0.322 | vemurafenib 0 | [5] 0 | [6] -0.137 | givinostat 0.037 | barasertib -0.005 | volasertib 0.07 | [8] -0.028 | epoxomicin 0.203 | [9] 0.003 | [10] -0.209 | [11] -0.103 | rosiglitazone 0.072 | [12] 0.046 | [13] 0.195

TSPAN13 (UniProt O95857)
Chain of UniProt O95857 (O95857 whole entry, looked up): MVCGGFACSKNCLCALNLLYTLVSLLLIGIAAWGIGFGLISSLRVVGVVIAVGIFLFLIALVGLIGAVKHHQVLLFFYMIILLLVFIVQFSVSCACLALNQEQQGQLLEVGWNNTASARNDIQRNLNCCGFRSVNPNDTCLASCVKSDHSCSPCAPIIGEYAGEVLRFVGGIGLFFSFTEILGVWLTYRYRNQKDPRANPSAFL
inactive: [1] 0.111 | [2] -0.078 | [3] 0.161 | Nexturastat A -0.061 | vemurafenib 0.103 | [5] -0.08 | [6] -0.113 | givinostat -0.063 | barasertib -0.041 | volasertib 0.098 | [8] -0.083 | epoxomicin -0.148 | [9] 0.097 | [10] -0.098 | rosiglitazone 0 | [12] -0.036 | [13] -0.003
active: [11] 0.512

UBIAD1 (UniProt Q9Y5Z9)
inactive: [1] -0.03 | [2] 0.059 | [3] 0.004 | [4] 0.015 | vemurafenib 0.07 | [5] 0.093 | [6] 0.023 | givinostat 0.043 | barasertib 0.023 | [7] -0.008 | volasertib -0.065 | [8] -0.014 | [9] -0.009 | [10] 0.027 | [11] -0.011 | rosiglitazone 0.044 | [12] -0.094 | [13] -0.041

VPS37A (UniProt Q8NEZ2)
Chain of UniProt Q8NEZ2 (Q8NEZ2 whole entry, looked up): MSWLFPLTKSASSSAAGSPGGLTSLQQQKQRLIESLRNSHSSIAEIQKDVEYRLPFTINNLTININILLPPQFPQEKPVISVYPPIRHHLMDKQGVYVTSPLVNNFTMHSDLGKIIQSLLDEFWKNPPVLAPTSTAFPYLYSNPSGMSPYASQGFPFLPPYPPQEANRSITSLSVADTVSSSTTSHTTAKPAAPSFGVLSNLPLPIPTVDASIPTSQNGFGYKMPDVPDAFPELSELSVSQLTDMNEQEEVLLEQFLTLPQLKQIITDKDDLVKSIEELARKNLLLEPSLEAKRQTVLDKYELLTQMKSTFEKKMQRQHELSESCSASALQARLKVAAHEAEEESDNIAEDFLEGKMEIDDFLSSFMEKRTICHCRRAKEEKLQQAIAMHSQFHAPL
inactive: [1] -0.015 | [2] -0.171 | [3] 0.019 | [4] 0.001 | Nexturastat A -0.048 | vemurafenib 0.128 | [5] 0.054 | [6] 0.014 | givinostat 0.14 | barasertib 0.076 | [8] 0.085 | epoxomicin 0.045 | [9] -0.001 | [10] -0.068 | [11] 0.165 | rosiglitazone 0.021 | [12] 0.025 | [13] 0.054
active: volasertib -0.707

TNNC2 (UniProt P02585)
Chain of UniProt P02585 (P02585 whole entry, looked up): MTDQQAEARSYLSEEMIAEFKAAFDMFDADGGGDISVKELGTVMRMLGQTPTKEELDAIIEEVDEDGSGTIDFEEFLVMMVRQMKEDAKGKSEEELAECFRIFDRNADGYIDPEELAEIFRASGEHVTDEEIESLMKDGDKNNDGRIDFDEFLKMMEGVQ
inactive: [1] -0.064 | [2] 0.037 | [3] 0.002 | [4] -0.024 | Nexturastat A -0.011 | vemurafenib 0 | [5] -0.016 | [6] -0.045 | givinostat -0.037 | barasertib -0.004 | [7] 0.042 | volasertib 0.07 | [8] -0.031 | epoxomicin -0.037 | [9] 0.016 | [10] 0.04 | [11] -0.006 | rosiglitazone 0.006 | [12] -0.053 | [13] -0.015

WDR41 (UniProt Q9HAD4)
Chain of UniProt Q9HAD4 (Q9HAD4 whole entry, looked up): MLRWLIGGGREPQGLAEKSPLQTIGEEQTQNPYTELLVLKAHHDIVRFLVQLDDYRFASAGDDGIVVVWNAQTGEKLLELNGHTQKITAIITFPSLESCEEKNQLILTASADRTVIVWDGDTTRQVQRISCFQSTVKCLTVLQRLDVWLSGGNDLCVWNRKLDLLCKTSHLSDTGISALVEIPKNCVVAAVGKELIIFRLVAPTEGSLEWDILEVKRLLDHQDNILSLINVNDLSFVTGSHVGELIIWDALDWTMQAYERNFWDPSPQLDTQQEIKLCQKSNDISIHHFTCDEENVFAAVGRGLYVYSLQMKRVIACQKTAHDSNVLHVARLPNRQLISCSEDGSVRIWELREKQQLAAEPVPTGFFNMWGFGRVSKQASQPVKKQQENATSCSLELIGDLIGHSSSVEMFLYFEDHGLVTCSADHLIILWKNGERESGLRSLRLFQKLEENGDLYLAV
inactive: [1] 0.044 | [2] 0 | [3] -0.007 | [4] 0.001 | Nexturastat A 0.002 | vemurafenib 0.008 | [5] 0.036 | [6] -0.011 | givinostat -0.04 | barasertib 0.033 | [7] -0.169 | [8] -0.056 | epoxomicin 0.061 | [9] -0.026 | [10] -0.043 | [11] 0.012 | rosiglitazone 0.007 | [12] -0.076 | [13] -0.115
active: volasertib -0.282

WDR61 (UniProt Q9GZS3)
active: [13] -0.247
inactive: [1] -0.026 | [2] 0.024 | [3] 0.001 | [4] -0.027 | Nexturastat A -0.035 | vemurafenib -0.072 | [5] -0.115 | [6] -0.02 | givinostat 0.026 | barasertib 0.038 | [7] 0.067 | volasertib 0.102 | [8] 0.035 | epoxomicin -0.029 | [9] 0.011 | [10] 0.035 | [11] -0.011 | rosiglitazone 0.095 | [12] -0.066

UTP3 (UniProt Q9NQZ2)
Chain of UniProt Q9NQZ2 (Q9NQZ2 whole entry, looked up): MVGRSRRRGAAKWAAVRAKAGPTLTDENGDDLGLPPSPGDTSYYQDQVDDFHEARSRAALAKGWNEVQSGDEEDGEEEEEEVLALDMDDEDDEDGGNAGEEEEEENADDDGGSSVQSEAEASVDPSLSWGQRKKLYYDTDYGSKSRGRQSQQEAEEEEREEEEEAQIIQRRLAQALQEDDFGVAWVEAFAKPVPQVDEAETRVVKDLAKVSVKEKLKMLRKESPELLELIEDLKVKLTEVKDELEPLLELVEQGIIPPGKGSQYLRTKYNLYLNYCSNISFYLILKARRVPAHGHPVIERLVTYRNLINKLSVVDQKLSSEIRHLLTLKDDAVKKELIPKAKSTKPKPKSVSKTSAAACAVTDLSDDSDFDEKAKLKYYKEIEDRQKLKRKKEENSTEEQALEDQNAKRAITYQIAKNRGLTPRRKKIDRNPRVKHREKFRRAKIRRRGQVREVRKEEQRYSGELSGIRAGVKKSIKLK
inactive: [1] -0.016 | [2] 0.008 | [3] -0.094 | [4] -0.048 | Nexturastat A 0.308 | vemurafenib 0.004 | [5] 0.022 | [6] 0.101 | givinostat 0.075 | barasertib -0.08 | [7] 0.067 | volasertib -0.012 | epoxomicin -0.376 | [9] -0.007 | [10] 0.236 | [11] -0.052 | rosiglitazone -0.41 | [12] 0.165 | [13] 0.092

UTP4 (UniProt Q969X6)
Chain of UniProt Q969X6 (Q969X6 whole entry, looked up): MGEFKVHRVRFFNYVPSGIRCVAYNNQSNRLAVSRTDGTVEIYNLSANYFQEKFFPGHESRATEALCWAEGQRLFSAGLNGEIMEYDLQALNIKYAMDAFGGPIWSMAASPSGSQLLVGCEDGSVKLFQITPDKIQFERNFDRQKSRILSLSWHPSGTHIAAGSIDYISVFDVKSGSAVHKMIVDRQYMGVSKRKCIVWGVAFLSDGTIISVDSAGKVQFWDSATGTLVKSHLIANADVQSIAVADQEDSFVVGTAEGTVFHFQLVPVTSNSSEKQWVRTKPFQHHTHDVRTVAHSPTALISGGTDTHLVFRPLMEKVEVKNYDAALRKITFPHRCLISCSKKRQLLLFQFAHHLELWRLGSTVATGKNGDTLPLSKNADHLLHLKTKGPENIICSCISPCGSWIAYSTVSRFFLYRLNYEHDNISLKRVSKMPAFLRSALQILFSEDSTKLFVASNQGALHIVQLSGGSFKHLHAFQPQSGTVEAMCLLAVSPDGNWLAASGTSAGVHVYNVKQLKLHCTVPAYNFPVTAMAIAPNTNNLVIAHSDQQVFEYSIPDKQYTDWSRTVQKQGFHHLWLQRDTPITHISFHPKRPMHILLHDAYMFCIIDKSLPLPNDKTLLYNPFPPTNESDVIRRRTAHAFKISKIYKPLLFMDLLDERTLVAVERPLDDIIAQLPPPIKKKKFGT
active: [13] 0.233
inactive: [1] -0.036 | [2] 0.029 | [3] 0.009 | [4] -0.007 | Nexturastat A -0.06 | vemurafenib -0.028 | [5] -0.021 | [6] -0.019 | givinostat -0.033 | barasertib -0.005 | [7] 0.032 | volasertib 0.006 | [8] -0.017 | epoxomicin -0.02 | [9] 0.001 | [10] 0.043 | [11] -0.036 | rosiglitazone -0.006 | [12] -0.061

TTC33 (UniProt Q6PID6)
Chain of UniProt Q6PID6 (Q6PID6 whole entry, looked up): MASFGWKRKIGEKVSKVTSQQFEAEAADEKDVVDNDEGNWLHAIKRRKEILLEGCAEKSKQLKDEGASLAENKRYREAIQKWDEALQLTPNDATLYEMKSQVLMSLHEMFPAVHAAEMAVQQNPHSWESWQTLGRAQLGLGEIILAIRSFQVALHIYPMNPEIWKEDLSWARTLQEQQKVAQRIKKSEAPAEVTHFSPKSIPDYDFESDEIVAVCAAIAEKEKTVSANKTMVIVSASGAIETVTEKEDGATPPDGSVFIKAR
inactive: [1] -0.046 | [2] -0.025 | [3] -0.059 | [4] -0.189 | Nexturastat A 0.026 | vemurafenib -0.07 | [5] -0.002 | [6] -0.471 | givinostat -0.062 | barasertib 0.079 | [7] 0.038 | volasertib -0.027 | epoxomicin 0.049 | [9] 0.012 | [11] -0.075 | rosiglitazone 0.035 | [12] -0.048 | [13] 0.138
active: [10] -0.449

VDAC1 (UniProt P21796)
Chain of UniProt P21796 (P21796 whole entry, looked up): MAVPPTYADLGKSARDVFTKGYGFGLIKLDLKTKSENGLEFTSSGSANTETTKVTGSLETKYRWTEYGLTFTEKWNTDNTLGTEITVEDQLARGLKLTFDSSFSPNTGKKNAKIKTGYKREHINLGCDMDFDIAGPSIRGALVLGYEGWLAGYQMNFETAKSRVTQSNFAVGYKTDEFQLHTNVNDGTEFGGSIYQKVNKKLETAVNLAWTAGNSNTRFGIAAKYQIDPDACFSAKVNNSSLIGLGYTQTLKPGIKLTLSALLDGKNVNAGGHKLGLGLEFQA
inactive: [1] -0.025 | [2] 0.02 | [3] 0.025 | [4] 0.012 | Nexturastat A -0.028 | vemurafenib 0.015 | [5] 0.018 | [6] -0.005 | givinostat -0.001 | barasertib -0.017 | [7] 0.019 | volasertib 0.063 | [8] -0.013 | epoxomicin 0.012 | [9] 0.023 | [10] -0.009 | [11] -0.005 | [12] -0.022 | [13] 0.055

TMEM120A (UniProt Q9BXJ8)
Chain of UniProt Q9BXJ8 (Q9BXJ8 whole entry, looked up): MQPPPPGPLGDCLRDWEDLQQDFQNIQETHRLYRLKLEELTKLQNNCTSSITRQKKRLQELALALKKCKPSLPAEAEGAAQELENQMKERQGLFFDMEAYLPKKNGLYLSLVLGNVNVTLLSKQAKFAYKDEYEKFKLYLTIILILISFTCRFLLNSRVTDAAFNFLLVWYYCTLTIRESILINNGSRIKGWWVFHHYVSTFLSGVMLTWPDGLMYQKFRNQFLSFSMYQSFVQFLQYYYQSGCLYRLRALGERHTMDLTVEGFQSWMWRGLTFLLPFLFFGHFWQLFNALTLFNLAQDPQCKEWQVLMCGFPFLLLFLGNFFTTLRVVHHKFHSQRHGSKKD
inactive: [1] 0.181 | [2] 0.007 | [3] 0.115 | [4] -0.004 | Nexturastat A -0.259 | vemurafenib 0.06 | [5] 0.085 | [6] -0.007 | givinostat 0.116 | barasertib -0.006 | [7] 0.127 | volasertib -0.053 | [8] 0.119 | epoxomicin 0.198 | [9] -0.011 | [10] -0.128 | [11] 0.015 | rosiglitazone 0.149 | [12] -0.061 | [13] 0.07

UBC (UniProt P0CG48)
Chain of UniProt P0CG48 (P0CG48 whole entry, looked up): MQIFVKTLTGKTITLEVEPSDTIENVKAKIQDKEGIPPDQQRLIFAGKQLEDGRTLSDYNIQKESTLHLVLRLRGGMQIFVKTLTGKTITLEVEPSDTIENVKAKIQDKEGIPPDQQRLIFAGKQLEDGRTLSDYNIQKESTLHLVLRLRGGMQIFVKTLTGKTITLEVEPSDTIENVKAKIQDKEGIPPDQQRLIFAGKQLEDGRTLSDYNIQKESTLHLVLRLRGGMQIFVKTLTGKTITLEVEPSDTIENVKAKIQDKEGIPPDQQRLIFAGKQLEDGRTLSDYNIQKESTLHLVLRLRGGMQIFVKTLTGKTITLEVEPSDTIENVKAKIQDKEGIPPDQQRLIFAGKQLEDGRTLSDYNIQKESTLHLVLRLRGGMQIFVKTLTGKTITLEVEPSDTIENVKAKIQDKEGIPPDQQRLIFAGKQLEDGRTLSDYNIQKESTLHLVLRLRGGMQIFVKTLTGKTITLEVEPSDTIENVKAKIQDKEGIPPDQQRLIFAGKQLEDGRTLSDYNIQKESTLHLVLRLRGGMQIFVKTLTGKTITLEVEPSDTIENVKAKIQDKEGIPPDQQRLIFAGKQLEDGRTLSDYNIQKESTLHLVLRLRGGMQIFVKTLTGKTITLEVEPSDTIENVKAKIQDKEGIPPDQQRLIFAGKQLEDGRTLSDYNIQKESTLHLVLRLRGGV
active: epoxomicin 0.401
inactive: [1] 0.007 | [2] -0.091 | [3] -0.001 | [4] -0.032 | Nexturastat A 0.151 | vemurafenib -0.016 | [5] -0.08 | [6] -0.017 | givinostat 0.028 | barasertib -0.018 | [7] 0.065 | volasertib 0.087 | [8] 0.015 | [9] 0.026 | [10] 0.024 | [11] 0.003 | rosiglitazone 0.003 | [12] -0.023 | [13] 0.158

UPF3B (UniProt Q9BZI7)
inactive: [1] -0.047 | [2] -0.004 | [3] 0 | [4] -0.053 | Nexturastat A 0.29 | vemurafenib -0.108 | [5] -0.069 | [6] 0.139 | givinostat 0.03 | barasertib -0.058 | [7] 0.146 | volasertib 0.333 | [8] 0.059 | epoxomicin -0.388 | [9] 0.084 | [10] 0.271 | [11] -0.1 | rosiglitazone -0.094 | [12] 0.28 | [13] 0.341

TXNL4B (UniProt Q9NX01)
Chain of UniProt Q9NX01 (Q9NX01 whole entry, looked up): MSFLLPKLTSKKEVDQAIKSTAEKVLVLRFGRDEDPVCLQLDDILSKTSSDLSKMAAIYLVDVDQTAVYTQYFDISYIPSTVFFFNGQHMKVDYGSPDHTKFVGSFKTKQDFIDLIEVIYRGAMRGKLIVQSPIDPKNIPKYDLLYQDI
inactive: [1] -0.037 | [2] -0.088 | [3] -0.002 | [4] -0.04 | [5] 0.024 | [6] -0.06 | givinostat 0.014 | barasertib 0.306 | [7] 0.075 | volasertib -0.111 | [8] -0.036 | [9] -0.015 | [10] -0.069 | [11] 0.186 | rosiglitazone 0.056 | [12] 0.051 | [13] -0.053
active: vemurafenib 0.453
